According to PubChem BioAssay (Tox21):
“And” between values parts separate entries of the source, which are not always exact repeats. Identical values can stand only once. Inconclusive results are not listed. Entries that show only a call come without a potency. The source made the active and inactive calls. Calls come from the whole dose curve; as a rule, active = well fitted cell-killing curve with a large enough effect in the repeat runs; inconclusive = weak or mixed curves, or effect the other way; inactive = flat fitted curve, though single readings scatter.

Assay: qHTS RealTime-Glo MT Cell Viability Assay in HepG2 cells - 0 hour (AID 1224889); note: nearly all actives have a fitted effect of over 50% in size
Settings: RealTime-Glo luminescence; series mostly up to 76.8 µM
Source text: U.S. Tox21 Program National Center for Advancing Translational Sciences [NCATS] NIH Chemical Genomics Center [NCGC] U.S. Environmental Protection Agency [EPA] National Institutes of Environmental Health Sciences [NIEHS] National Toxicology Program [NTP] U.S. Food and Drug Administration [FDA] Tox21 Assay Overview: Measure of cell viability is critical in the cell-base assay. Analysis of cell viability is necessary for the characterization of cell responses to cytotoxic drugs and environmental stress. A RealTime-Glo MT Cell Viability Assay to monitor cell viability in real time of continues cell culture during 40 hours of compound treatment was used to screen Tox21 10K library compounds in HepG2 cells. The RealTime-Glo MT Cell Viability Assay is a nonlytic, homogeneous, bioluminescent method to measure cell viability in real time using a simple, plate-based method. The assay involves adding NanoLuc luciferase and a cell-permeant prosubstrate to cells in culture. Viable cells reduce the proprietary prosubstrate to generate a substrate for NanoLuc luciferase. This substrate diffuses from cells into the surrounding culture medium, where it is rapidly used by the NanoLuc Enzyme to produce a luminescent signal. The signal correlates with the number of viable cells, making the assay well suited for cytotoxicity studies.
Tox21 Assay Protocol Summary: The mixture of HepG2 cell suspension and reagents were dispensed at 600cells/6 ul/well in 1536-well tissue culture treated black solid bottom plates using a Multidrop dispenser. After the assay plates were incubated at a 37 C/5% CO2 incubator for 5 hours, 23 nL of compounds dissolved in DMSO, positive and negative controls was transferred to the assay plate by a pintool work station. The plates were incubated at 37 C for 40 hours. The luminescence intensity were measured at 0h, 8h, 16h, 24h, 32h and 40h time points using ViewLux plate reader during compound treatment.
Potency is the fitted concentration of half-maximal effect.

Question: For `Nc1ccc([N+](=O)[O-])cc1O`, which Potency is on record?
Answer: The Potency was “inactive”.

Question: With `O=C1OC2(c3ccccc31)c1cc(Br)c(O)c(Br)c1Oc1c2cc(Br)c(O)c1Br` as the molecule, how does the Potency read?
Answer: The Potency was 9.92 µM (active) and 20 µM (active).

Question: For `Cc1ncc([N+](=O)[O-])n1C`, which Potency is on record?
Answer: Its Potency is “inactive”.

Question: For `CN(C)C(=S)SC(=S)N(C)C`, which Potency is on record?
Answer: The Potency was “inactive”.

Question: With `CC(O)(P(=O)(O)O)P(=O)(O)O` as the molecule, how does the Potency read?
Answer: Its Potency is “inactive”.

Question: For `CCCc1cc(=O)[nH]c(=S)[nH]1`, which Potency is on record?
Answer: The Potency was “inactive”.

Question: Which Potency does the source give for `C1=CC2C3C=CC(C3)C2C1` (stereo not given) here?
Answer: Its Potency is “inactive”.

Question: For `O=CC(=O)c1ccccc1`, which Potency is on record?
Answer: The Potency was “inactive”.

Question: With `OC[C@H]1O[C@H](O[C@]2(CCl)O[C@H](CCl)[C@@H](O)[C@@H]2O)[C@H](O)[C@@H](O)[C@H]1Cl` as the molecule, how does the Potency read?
Answer: Its Potency is “inactive”.

Question: With `NC(CO)(CO)CO` as the molecule, how does the Potency read?
Answer: Its Potency is “inactive”.

Question: Which Potency does the source give for `CN(C)CCOC(C)(c1ccccc1)c1ccccn1` (stereo not given) here?
Answer: The Potency was “inactive”.

Question: With `O=C(O)CC(O)C(=O)O` (stereo not given) as the molecule, how does the Potency read?
Answer: The Potency was “inactive”.

Question: With `C[C@](N)(Cc1ccc(O)c(O)c1)C(=O)O` as the molecule, how does the Potency read?
Answer: Its Potency is “inactive”.

Question: Which Potency does the source give for `CCCC[P+](CCCC)(CCCC)CCCC` here?
Answer: Its Potency is “inactive”.

Question: With `Cc1ncc([N+](=O)[O-])n1CCO` as the molecule, how does the Potency read?
Answer: The Potency was “inactive”.

Question: For `CC1(C)O[C@@H]2C[C@H]3[C@@H]4CCC5=CC(=O)C=C[C@]5(C)[C@@]4(F)[C@@H](O)C[C@]3(C)[C@]2(C(=O)CO)O1`, which Potency is on record?
Answer: Its Potency is 22 µM (active) and 12.3 µM (active).

Question: For `O=C1NC(=O)C(c2ccccc2)(c2ccccc2)N1`, which Potency is on record?
Answer: Its Potency is “inactive”.

Question: With `CCc1nc(N)nc(N)c1-c1ccc(Cl)cc1` as the molecule, how does the Potency read?
Answer: Its Potency is “inactive”.

Question: Which Potency does the source give for `Nc1ccc(S(N)(=O)=O)cc1` here?
Answer: Its Potency is “inactive”.

Question: Which Potency does the source give for `CN1CCC[C@H]1c1cccnc1` here?
Answer: The Potency was “inactive”.

Question: With `CCCCC(CC)C(=O)O` (stereo not given) as the molecule, how does the Potency read?
Answer: The Potency was “inactive”.

Question: Which Potency does the source give for `CN(C)C(=O)Nc1ccc(Cl)c(Cl)c1` here?
Answer: The Potency was “inactive”.

Question: With `O=C1c2c(O)cccc2Cc2cccc(O)c21` as the molecule, how does the Potency read?
Answer: Its Potency is “inactive”.

Question: For `CCN(CC)C(=O)c1cccc(C)c1`, which Potency is on record?
Answer: Its Potency is “inactive”.

Question: With `CCN(Cc1c(F)cccc1Cl)c1c([N+](=O)[O-])cc(C(F)(F)F)cc1[N+](=O)[O-]` as the molecule, how does the Potency read?
Answer: Its Potency is “inactive”.

Question: For `CN(C)CCOC(c1ccccc1)c1ccccc1`, which Potency is on record?
Answer: Its Potency is “inactive”.

Question: Which Potency does the source give for `C=CCc1ccc(O)c(OC)c1` here?
Answer: Its Potency is “inactive”.

Question: Which Potency does the source give for `O=C(Nc1ncc([N+](=O)[O-])s1)c1cccs1` here?
Answer: The Potency was “inactive”.

Question: Which Potency does the source give for `NC1CCCCC1` here?
Answer: The Potency was “inactive”.

Question: Which Potency does the source give for `CN1[C@@H]2CC(OC(=O)[C@H](CO)c3ccccc3)C[C@H]1[C@@H]1O[C@@H]12` (stereo not given in full) here?
Answer: Its Potency is “inactive”.

Question: For `CCCCCCCCCCCCCCCC[N+](C)(C)Cc1ccccc1`, which Potency is on record?
Answer: The Potency was “inactive”.

Question: With `F[B-](F)(F)F` as the molecule, how does the Potency read?
Answer: The Potency was “inactive”.

Question: Which Potency does the source give for `CC(=O)CCC(=O)O` here?
Answer: The Potency was “inactive”.

Question: Which Potency does the source give for `CNNCc1ccc(C(=O)NC(C)C)cc1` here?
Answer: The Potency was “inactive”.

Question: Which Potency does the source give for `COc1cccc(O)c1O` here?
Answer: Its Potency is “inactive”.

Question: Which Potency does the source give for `CCCCCCc1ccc(O)cc1O` here?
Answer: Its Potency is “inactive”.

Question: For `O=C1O[C@H]([C@@H](O)CO)C(O)=C1O`, which Potency is on record?
Answer: Its Potency is “inactive”.

Question: Which Potency does the source give for `CC/C(=C(\c1ccccc1)c1ccc(OCCN(C)C)cc1)c1ccccc1` here?
Answer: Its Potency is “inactive”.

Question: Which Potency does the source give for `CCCCOC(=O)c1ccc(O)cc1` here?
Answer: Its Potency is “inactive”.

Question: With `Cc1cc(=O)oc2cc(O)ccc12` as the molecule, how does the Potency read?
Answer: The Potency was “inactive”.
